These results are taken from publication PMC4552634, “A New Set of Chemical Starting Points with Plasmodium falciparum Transmission-Blocking Potential for Antimalarial Drug Discovery” (PLoS ONE, 2015).

The whole screen tested about 13,000 compounds, of which about 3,200 (25%) showed an effect of 50% or more. Some of the results follow.

This assay has as its system P. falciparum stage V gametocytes. Set-up: BacTiter-Glo ATP luminescence viability of purified stage V gametocytes in 384-well plates, per cent inhibition versus DMSO. Conditions: 48 h, 5 µM; inhibitor.
As usually defined, the % Inhibition is the drop in the measured response relative to a control, in per cent. For `COc1c(CN2CCOCC2)cccc1-c1cc2c(-c3ccc(C(=O)O)c(C(C)C)c3)ccnc2[nH]1` [TCMDC-135049], the “% Inhibition” value is listed as -0.2517%.
In the case of `COc1ccc(Cn2cncc2CN(CCC(C)C)C(=O)c2ccc(Cl)nc2Cl)cc1` [TCMDC-132536], the “% Inhibition” value is recorded as 21.31%.
The value for `CC(=O)N(C)c1cccc(C(=O)Nc2cccc(-c3cccc(-c4nc5ccc(C(F)(F)F)cc5[nH]4)c3)c2)c1` [TCMDC-137069] was 42.31%.
The value for `CCCc1cc(OC)c(CC2c3cc(O)c(Cl)cc3CCN2C)cc1OC` (stereo not drawn) [TCMDC-137166] was 27.65%.
As for `COc1nc2c(N3CCN(CCNCc4ccc5c(n4)NC(=O)CO5)CC3)ccnc2cc1F` [TCMDC-135208], the “% Inhibition” value is -25.48%.
The value for `Cc1ccc(Nc2nc(C)cc(N3CCN(CCc4ccccc4)CC3)n2)cc1` [TCMDC-134023] was -10.5%; that for `CC(C)N1CCCN(C(=O)C2CCN(c3ccc(C(=O)N4CCCC4)cn3)CC2)CC1` [TCMDC-135636] was 39.57%.
Regarding `CCC(C)c1ccc(-n2c(Nc3ccccc3)nc3cc(S(N)(=O)=O)ccc32)cc1` (stereo not drawn) [TCMDC-135490], the “% Inhibition” value is -10.42%.
The figure for `Cn1cccc1C(=O)C(=O)Nc1ccc(-c2ccc(-c3nc4ccc(F)cc4[nH]3)cc2)cc1` [TCMDC-136780] is -3.552%; for `COc1ccc(CNC2CCN(C)CC2)cc1-c1ccc(S(=O)(=O)NCC2CCCO2)s1` (stereo not drawn) [TCMDC-132478] it is 30.18%.
On to `CN1CCCN(Cc2cccc(-c3ccc(NS(=O)(=O)c4cccc5cccnc45)cc3)c2)CC1` [TCMDC-136481], for which the “% Inhibition” value was 100.2%.
Regarding `CNCCNCc1ccc(-c2ccc(-c3nc4ccc(C(F)(F)F)cc4[nH]3)s2)cc1` [TCMDC-132838], the “% Inhibition” value amounted to 66.7%.
Consider `Fc1ccc2nc(-c3ccc(-c4ccc(CN5CCN(c6cnccn6)CC5)cc4)s3)[nH]c2c1` [TCMDC-133893], for which the “% Inhibition” value is 9.584%.
The value for `CC[C@H]1CN2CC[C@H]1C[C@H]2[C@H](O)c1cc(/C=C/c2ccc(F)cc2)nc2ccc(OC)cc12` [TCMDC-141367] was 91.47%.
The value for `COc1ccccc1N1CCN(c2cccc3c2nc(-c2cncc(C#N)c2)n3CCNCc2ccccc2)CC1` [TCMDC-133412] was -37.42%.
The figure for `Cn1c(=N)n(CC(=O)OCc2ccc(OCc3ccccc3)cc2)c2ccccc21` [TCMDC-138698] is 4.888%; for `CCN(CCCN1CCCCC1)c1cc(C)nc(Nc2ccc(C)cc2)n1` [TCMDC-132427] it is -21.39%.
For the compound `S=C(NN=Cc1ccccn1)Nc1ccc(Cl)c(Cl)c1` [TCMDC-125522], the “% Inhibition” value was determined as 102.5%.
The value for `COc1cc(NC(=O)/C=C/c2ccc(-c3ccccc3)cc2)ccc1OCCN(C(C)C)C(C)C` [TCMDC-139961] was -1.594%; that for `CNCCNCc1ccc(-c2ccc(-c3nc4ccc(F)cc4[nH]3)s2)cc1` [TCMDC-132829] was 87.07%; that for `CN1CCN(CCCN(Cc2ccc(-c3ccc(CNCCc4ccccc4)cc3)cc2)C(=O)c2cccs2)CC1` [TCMDC-140752] was 86.87%.
The value for `O=C(c1ccc([N+](=O)[O-])o1)N1CCN(c2nc3c(F)cc(F)cc3s2)CC1` [TCMDC-125149] was 102.2%; that for `O=C(Nc1ccc2ccccc2c1)c1ccc(CN2CCC(Cc3ccccc3)CC2)cc1` [TCMDC-123818] was 92.78%.
The value for `NC1=NC(c2ccccc2)(c2ccccc2)C(=O)N1C1CCCCC1` [TCMDC-136761] was -44.85%.
On to `COc1ccc(Cl)cc1NC(=O)Nc1ccc2c(c1)CCN(C1CCC1)CC2` [TCMDC-136006], for which the “% Inhibition” value is recorded as 9.191%.
In the case of `COC(=O)c1ccc(N2CCN(CCCCNC(=O)c3ccc(NC(=O)c4ccc(Cl)cc4)cc3)CC2)c(OC)c1` [TCMDC-138526], the “% Inhibition” value was found to be 7.636%.
In the case of `O=C(Cc1c[nH]cn1)Nc1cccc(-c2ccc(-c3nc4cc(F)ccc4[nH]3)s2)c1` [TCMDC-136953], the “% Inhibition” value worked out at 5.637%.
The value for `O=C(Nc1ccc2c(c1)CCN2C1CCN(Cc2ccc(C(F)(F)F)cc2F)C1)c1ccco1` (stereo not drawn) [TCMDC-135070] was -51.15%; that for `O=C(CCc1cnc[nH]1)Nc1cccc(-c2cccc(-c3nc4ccc(C(F)(F)F)cc4[nH]3)c2)c1` [TCMDC-132157] was -1.759%; that for `NC(N)=Nc1nc(-c2cccc(NC(=O)NCC(c3ccccc3)c3ccccc3)c2)cs1` [TCMDC-139555] was -30.72%.
The figure for `CCc1nc(N)nc(N)c1-c1ccc(Cl)cc1` [TCMDC-125860] is 8.374%; for `CS(=O)(=O)NCCCNCc1ccc(-c2cccc(-c3nc4ccc(F)cc4[nH]3)c2)cc1` [TCMDC-133077] it is 6.508%.
The value for `Cc1ccc(Cn2ncc(N3CC(C)NC(C)C3)c(Cl)c2=O)cc1NC(=O)Nc1ccc(-c2ccccc2)cc1` (stereo not drawn) [TCMDC-141937] was 14.65%.
Consider `Cc1ccc(C2CCN(CCCCNC(=O)c3ccc(NC(=O)c4ccc(Cl)cc4)cc3)CC2)c(OCC2CC2)c1` [TCMDC-138541], for which the “% Inhibition” value was found to be 76.06%.
Turning to `Fc1ccc2[nH]c(-c3ccc(-c4ccc(CNCCc5ccncc5)cc4)cc3)nc2c1.O=C(O)C(F)(F)F` [TCMDC-132851], the “% Inhibition” value is -25.93%.
Consider `COc1cc(CC(C)NCC(O)c2cccc(C(F)(F)F)c2)ccc1OCc1ccccc1` (stereo not drawn) [TCMDC-131479], for which the “% Inhibition” value is 14.56%.
On to `CN(CCC(CCN1CCC(c2c[nH]c3ccccc23)CC1)c1ccccc1)C(=O)Nc1ccc(Cl)c(Cl)c1` (stereo not drawn) [TCMDC-139625], for which the “% Inhibition” value came to -72.07%.
As for `CCCCc1cc(NCc2ccncc2)nc(Nc2ccccc2)n1` [TCMDC-133995], the “% Inhibition” value was 8.477%.
The figure for `O=C(NCc1cccc(F)c1)Nc1cccc(-c2ccc(-c3nc4ccc(F)cc4[nH]3)cc2)c1` [TCMDC-133293] is 6.951%.
`Cc1cccc2nc(-c3ccc(-c4ccc(CN5CCN(CC6CCCN(C)C6)CC5)cc4)s3)[nH]c12.O=C(O)C(F)(F)F` (stereo not drawn) [TCMDC-133899]: the “% Inhibition” value is on record as 90.54%.
As for `Cc1ccc2nc(N(CCCn3ccnc3)C(=O)C=Cc3cccs3)sc2c1` [TCMDC-124927], the “% Inhibition” value is listed as 1.025%.
The figure for `CC(Cc1ccc(NC(=O)[C@@H](C)NCCc2cccc(Cl)c2)cc1)NCCc1cccc(Cl)c1` (stereo partly drawn) [TCMDC-139831] is 101.6%.
On to `COc1ccc(CC2(c3ccc(F)cc3)N=C(N)N(CCCc3ccc(F)c(F)c3)C2=O)cc1` (stereo not drawn) [TCMDC-136542], for which the “% Inhibition” value is on record as -2.474%.
For `COc1cc2ccccc2cc1CCNCCCCNCCc1cc2ccccc2cc1OC` [TCMDC-137944], the “% Inhibition” value is listed as 108%.
The figure for `COc1ccc(CNCC(C)(C)c2nc(-c3ccc(Cl)c(O)c3)c(-c3ccncc3)[nH]2)cc1` [TCMDC-140538] is -60.58%.
The figure for `O=C(NCCCNc1ccnc2cc(Cl)ccc12)c1ccccc1F` [TCMDC-125231] is 46.84%; for `Cn1nc(C(F)(F)F)c(-c2ccc(Br)cc2)c1NC(=O)Cc1ccccc1F` [TCMDC-123792] it is 91.27%; for `Nc1ccc2[nH]cc(C3CCN(CC4CCC(NC(=O)/C=C/c5ccc(Cl)c(Cl)c5)CC4)CC3)c2n1` (stereo not drawn) [TCMDC-140064] it is 97.26%.
The figure for `Cc1ccc(C2CC(=O)CC(c3ccccn3)C2[N+](=O)[O-])cc1` (stereo not drawn) [TCMDC-139131] is 6.685%; for `CC(C)(CC1CCCCC1)NC(=O)[C@H](CC1CCCCC1)Nc1ccc(C#N)c2ccccc12` [TCMDC-136632] it is -68.15%; for `Cc1ccc(C2CC(c3cccs3)=NN2C(=O)c2ccc(Br)o2)cc1` (stereo not drawn) [TCMDC-125610] it is 12.81%.
For the compound `COc1ccc(-c2nc(NC(=O)COc3ccc(C(C)=O)cc3)sc2C)cc1` [TCMDC-125108], the “% Inhibition” value is given as 2.358%.
Regarding `Cc1cnc(NCCc2ccc(F)cc2)nc1NCCC(=O)Nc1ccccc1` [TCMDC-134850], the “% Inhibition” value amounted to 59.7%.
The figure for `CC(Nc1nc(Nc2ccc(F)cc2)nc(SCC(N)=O)n1)c1ccccc1` (stereo not drawn) [TCMDC-125832] is -31.65%.
The figure for `Cc1ccccc1C(=O)Nc1cccc(-c2nc3ncccn3c2C)c1` [TCMDC-125138] is 25.46%; for `Cc1[nH]c(C)c(-c2ccc(-c3cccc(OC(F)(F)F)c3)nc2)c(=O)c1Cl` [TCMDC-136286] it is 5.058%; for `CCCC(C)c1ccc(N2C(N)=NC(N)=NC2(C)C)cc1` (stereo not drawn) [TCMDC-137715] it is 12.27%.
As to `COc1ccc(N(c2nc(-c3cc(Cl)ccc3Cl)cs2)C2CCNC2)cc1` (stereo not drawn) [TCMDC-136655], the “% Inhibition” value is 0.8137%.
With `FC(F)(F)c1ccc(CNC2CCN(CC3CCCCC3)CC2)cc1` [TCMDC-141661], the “% Inhibition” value amounted to -50.93%.
With `N#Cc1cncc(-c2nc3c(N4CCC(Cc5ccccc5)CC4)cccc3n2CCNCc2ccccc2)c1` [TCMDC-133546], the “% Inhibition” value stood at 51.69%.
In the case of `CNc1ccc(CNCc2ccc(-c3ccc(-c4nc5cccc(C)c5[nH]4)cc3)cc2)cc1.O=C(O)C(F)(F)F` [TCMDC-132984], the “% Inhibition” value is listed as 83.67%.
The value for `CCCc1cc(Cc2cnc(N)nc2N)cc(OC)c1OC` [TCMDC-137647] was 0.312%; that for `CCCCNc1c(CC)c(C)c(C#N)c2nc3ccccc3n12` [TCMDC-125729] was 72.07%.
The value for `COc1cc2c(cc1CCNCCCCNCCc1cc3c(cc1OC)CCCC3)CCCC2` [TCMDC-137319] was 108.4%; that for `CCCCCCn1c2c(c(=N)c3c1CCC3)CCC2` [TCMDC-125620] was 20.05%; that for `COc1cccc(-c2cnc(N)c(-c3nc4cc(Cl)c(F)cc4[nH]3)c2)c1` [TCMDC-138792] was 26.62%.
